# From PMC4336329 (PLoS ONE, 2015)
# Among all 310,000 compounds or so, about 14,000 (4.5%) showed an effect of 50% or more. Effects have a minus sign here. The entries come from a sample that favours strong results as a whole.
# Biological target: human ether-à-go-go-related gene (hERG) potassium channel (human, UniProt Q12809)
# Assay: primary screen, population patch clamp on CHO cells stably expressing hERG; higher = less effect of the substance
# 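Further: peak tail current of the secondary pulse compared with the same well before compound.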
# Chain of human ether-à-go-go-related gene (hERG) potassium channel (Q12809 whole entry, looked up): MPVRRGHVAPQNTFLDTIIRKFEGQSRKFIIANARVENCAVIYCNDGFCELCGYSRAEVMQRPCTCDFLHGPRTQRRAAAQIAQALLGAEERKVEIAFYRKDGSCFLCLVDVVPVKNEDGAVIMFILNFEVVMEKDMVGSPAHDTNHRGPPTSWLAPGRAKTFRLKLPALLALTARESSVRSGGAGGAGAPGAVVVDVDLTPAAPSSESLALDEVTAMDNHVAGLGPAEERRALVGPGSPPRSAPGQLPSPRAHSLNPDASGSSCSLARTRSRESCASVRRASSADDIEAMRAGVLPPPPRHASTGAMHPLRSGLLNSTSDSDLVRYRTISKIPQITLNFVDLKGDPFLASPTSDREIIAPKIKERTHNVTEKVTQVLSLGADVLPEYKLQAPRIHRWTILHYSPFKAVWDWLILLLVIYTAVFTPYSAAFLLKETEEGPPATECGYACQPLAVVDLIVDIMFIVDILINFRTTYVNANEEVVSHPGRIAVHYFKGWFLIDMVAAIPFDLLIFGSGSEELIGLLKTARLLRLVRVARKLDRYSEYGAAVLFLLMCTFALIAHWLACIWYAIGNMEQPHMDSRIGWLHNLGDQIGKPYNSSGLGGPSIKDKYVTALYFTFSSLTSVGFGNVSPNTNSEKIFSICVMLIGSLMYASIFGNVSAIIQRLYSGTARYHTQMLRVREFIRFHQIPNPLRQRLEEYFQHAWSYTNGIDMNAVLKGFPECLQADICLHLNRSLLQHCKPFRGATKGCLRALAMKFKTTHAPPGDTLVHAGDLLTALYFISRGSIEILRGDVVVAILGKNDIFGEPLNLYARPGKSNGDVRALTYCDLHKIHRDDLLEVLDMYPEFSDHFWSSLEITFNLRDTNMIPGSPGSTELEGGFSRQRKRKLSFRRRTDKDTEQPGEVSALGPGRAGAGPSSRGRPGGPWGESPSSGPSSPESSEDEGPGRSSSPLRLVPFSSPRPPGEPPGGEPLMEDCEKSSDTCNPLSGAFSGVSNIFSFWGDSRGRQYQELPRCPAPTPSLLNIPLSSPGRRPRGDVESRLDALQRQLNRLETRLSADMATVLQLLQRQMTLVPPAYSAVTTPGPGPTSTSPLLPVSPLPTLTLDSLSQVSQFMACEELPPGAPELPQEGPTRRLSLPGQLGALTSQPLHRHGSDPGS
row,Compound,"hERG current change (%, negative = inhibition) at 10uM [%]"
1,COc1ccc(CN2CCC(n3nccc3NC(=O)C3CC3)CC2)cc1O,-58.8
2,COc1ccccc1/C=C/CN1CCCC(CO)(Cc2cccc(Cl)c2)C1 (stereo not shown),-69.6
3,CC1(C)NC(=O)N(CCCCOc2cccc(C(F)(F)F)c2)C1=O,-6.92
4,COc1ccc(/C=N/NC(=S)NCC2CCCO2)cc1 (stereo not shown),6.97
5,COc1ccc(-n2c(C)cc(/C=C/c3nc(O)c([N+](=O)[O-])c(=O)[nH]3)c2C)cc1,3.06
6,O=C(COc1ncnc2sccc12)N1CCc2ccccc2C1,0.518
7,CCCSc1nc2c(c(=O)[nH]c(=O)n2C)n1Cc1ccccc1,-17.4
8,COc1ccccc1CC1C(=O)C2CCN1CC2 (stereo not shown),14.5
9,O=C(Cc1ccc(Cl)cc1)NCCS(=O)(=O)N1CCN(c2ccccc2F)CC1,-10.6
10,COc1ccccc1N(CC(=O)NCCSCc1ccc(Cl)cc1)S(C)(=O)=O,-0.283
11,CC1(C)CC(=O)C2=C(C1)N(CCN1CCOCC1)C1=C(C(=O)CC(C)(C)C1)C2c1cccc(F)c1,-33.5
12,CC(=O)N1CCN(C(=O)c2cc(-c3ccc(C)o3)nc3ccccc23)CC1,-10.1
13,COc1ccc(/C=N/OCC(=O)N2CC3(C)CC2CC(C)(C)C3)cc1 (stereo not shown),-56
14,CC(=O)n1cc([C@@H]2C=C(C(=O)O)O[C@H](OCc3ccc(CO)cc3)C2)c2ccccc21,0.587
15,CC(NC(=O)C(C)N1CCN(Cc2ccccc2)CC1)c1ccc(F)cc1 (stereo not shown),5.35
16,Fc1cccc(Cc2noc(CN3CCSCC3)n2)c1,29.1
17,CCn1c(=O)cc(OCC(=O)O)c2ccccc21,10.6
18,CN1CCN(c2c(/C=N/O)c3ccccc3n2C)CC1,-51.5
19,COc1cccc(NC(=S)N(CCN2CCCCC2)Cc2ccco2)c1,-43.9
20,O=C(NCCN1CCOCC1)c1cnn2c(-c3ccccc3)cc(-c3ccccc3)nc12,-72.5
21,CN1CCN(c2nc3c(c(=O)[nH]c(=O)n3C)n2Cc2ccccc2)CC1,-25.4
22,Cn1c(Cc2csc(N)n2)nnc1SCC(=O)NCc1ccccc1,1.12

row,Compound,"hERG current change (%, negative = inhibition) at 10uM [%]"
1,O=C(NCC(c1cccs1)N1CCOCC1)c1cn(-c2ccccc2)nc1-c1ccc(F)cc1 (stereo not shown),-1.67
2,C=CCn1c(SCC(=O)N(CC)C2CCS(=O)(=O)C2)nc2cc(C(=O)O)ccc2c1=O (stereo not shown),5.01
3,CCc1ccc(NC2=NCCCS2)cc1,-9.94
4,Cc1cc(C)c(C)c(OCCCCN2CCCCC2)c1,-52.5
5,N#CCCN(Cc1cccnc1)C(=O)Nc1ccccc1,-3.06
6,COC(=O)c1ccc(/C=C2\Oc3ccccc3NC2=O)cc1,15.5
7,Cc1ccc(Cn2c(SCc3cccnc3)nc3c2c(=O)n(C)c(=O)n3C)cc1,-0.713
8,Cc1ccsc1/C=C1\C(=O)NC(=S)N(C)C1=O,15.3
9,CCc1ccccc1S(=O)(=O)Cc1ccc(C(=O)NCc2cccs2)o1,-22.5
10,Cc1ccc(-c2[nH]ncc2C(=O)c2ccc(Br)cc2)c(O)c1,-9.43
11,CC(=O)Nc1ccc(Sc2ncccc2C(=O)Nc2cc(Cl)cc(Cl)c2)cn1,26.7
12,COc1ccc(C(CNC(=O)c2cc(S(=O)(=O)N3CCCC3)ccc2Cl)N2CCCC2)cc1 (stereo not shown),-31.6
13,O=C(c1ccc2oc(CCc3ccccc3)nc2c1)N1CCC(O)CC1,14.9
14,C/C(=N/NC(=O)c1ccncc1)c1ccc(NC(=O)c2ccccc2)cc1,7.92
15,O=C(c1cccc(F)c1)N1C2C=CC(C2)C1(C(F)(F)F)C(F)(F)F (stereo not shown),-0.667
16,COCCNC(=O)CN1N=C(c2ccc(C)cc2)CCC1=O,-47.9
17,CCOc1ccccc1NC(=O)c1cnc(NS(=O)(=O)c2ccccc2)nc1,17.8
18,COc1cccc(NC(=O)CSc2ccc3nnc(-c4cccnc4)n3n2)c1,-37.5
19,CCN(CC)CCNC1=NCCn2c1cc1cc(OC)ccc12.Cl,-66.6
20,CCOC(=O)C(C)Oc1c(Br)cc(C2NC(=O)NC(C)=C2C(C)=O)cc1OCC (stereo not shown),3.1
21,CCNC(=O)NC1(C(=O)N2CCC(Cc3ccccc3)CC2)CCCCC1,21.7
